Compounds with a hit are over-represented: about 15% of the library has one in this group of screens.
TDP1 cell CPT: DT40-hTDP1 cell growth loss with CPT; 420,000 compounds, 12% hits; Potency, µM (titrated, usually from 46.2 µM), for inactives: at the highest dose activity change, negative = growth inhibition, most hits filed as inhibitors; chicken DT40 Tdp1-/-;hTDP1 cells + 20 nM CPT, ATP luminescence, 48 h; further: nearly all actives have a fitted effect of over 55% in size
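Cell growth measured by CellTiter-Glo luminescence after a minimum 48 h, 37 C compound exposure with 20 nM CPT in Tdp1-knockout DT40 cells stably expressing hTDP1, seeded 400/well; qHTS titration format.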
12-LOX inh: inhibitors of human 12S-lipoxygenase ALOX12. P18054. purified 12hLO, xylenol orange hydroperoxide absorbance. Potency, µM (titrated, usually from 108 µM), for inactives: top-dose activity change, negative = inhibition, usual class: inhibitors. 580,000 compounds, 1.1% hits. AID 1671190
Target sequence (P18054 whole entry, looked up): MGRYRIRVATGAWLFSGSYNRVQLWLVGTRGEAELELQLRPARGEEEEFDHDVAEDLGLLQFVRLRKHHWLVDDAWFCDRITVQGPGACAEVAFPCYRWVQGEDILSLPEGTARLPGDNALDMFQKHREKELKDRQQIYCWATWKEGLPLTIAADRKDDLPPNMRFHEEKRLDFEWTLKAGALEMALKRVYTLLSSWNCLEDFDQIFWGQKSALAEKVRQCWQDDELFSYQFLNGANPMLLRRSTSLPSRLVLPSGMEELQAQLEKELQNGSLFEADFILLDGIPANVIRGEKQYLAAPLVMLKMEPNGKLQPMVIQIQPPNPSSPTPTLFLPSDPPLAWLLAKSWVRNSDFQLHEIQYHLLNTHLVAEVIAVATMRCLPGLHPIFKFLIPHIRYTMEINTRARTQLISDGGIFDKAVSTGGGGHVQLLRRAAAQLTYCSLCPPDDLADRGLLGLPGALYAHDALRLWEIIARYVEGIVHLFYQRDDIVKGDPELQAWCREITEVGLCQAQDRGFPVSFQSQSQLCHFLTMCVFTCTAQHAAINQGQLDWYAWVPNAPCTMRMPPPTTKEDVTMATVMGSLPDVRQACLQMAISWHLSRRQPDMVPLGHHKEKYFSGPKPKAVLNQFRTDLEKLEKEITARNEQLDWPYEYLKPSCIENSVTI
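Purified human 12hLO (150 nM final) in 25 mM Hepes, 0.01% Triton X-100, pH 7.0 was preincubated 15 min at room temperature with compound. Then 40 uM arachidonic acid was added, 30 min. Hydroperoxide was read by Fe-XO absorbance ratio 573/405 nm.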
VP16 counter: inhibits Gal4-VP16 luciferase reporter, ROR gamma counter-screen; Potency, µM (series often up to 53.6 µM), without a hit: at the highest dose activity, negative = inhibition, hits mostly inhibitors; 310,000 compounds, 3.5% hits; AID 2546; Drosophila S2 Gal4-VP16 UAS-luciferase, luminescence, 20 h;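 further: Gal4-VP16 expression switched on by copper sulfate through the metallothionein promoter; nearly all actives have a fitted effect of over 50% in size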
RORgamma inh: ROR gamma (mouse) transcription inhibition. P51450. Drosophila S2 Gal4-RORgamma UAS-luciferase reporter, 20 h. Potency, µM (series often up to 53.6 µM), for inactives: top-dose activity change, negative = inhibition, usual class: inhibitors. 310,000 compounds, 5.4% hits; further: nearly all actives have a fitted effect of over 60% in size
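Using a luciferase readout, inhibitors were identified by reduced reporter activity in Drosophila cells coexpressing a copper-inducible Gal4–ROR gamma fusion and UAS-driven Photinus luciferase, incubated 20 hr after 700 uM copper sulfate.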
DT40 TDP1 no CPT: qHTS for Inhibitors of human tyrosyl-DNA phosphodiesterase 1 (TDP1): qHTS in cells in absence of CPT; 420,000 compounds, 15% hits; AID 686978, 2013; Potency, µM (series often up to 46.2 µM), for the others: at the top dose activity change, negative = growth inhibition, hits mostly inhibitors; DT40 Tdp1-/- hTDP1 cells, no CPT, ATP luminescence, 48 h; further: nearly all actives have a fitted effect of over 55% in size
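Compound effects on proliferation are scored in DT40 Tdp1-/-;hTDP1 cells in the absence of CPT. ATP levels (CellTiter-Glo luminescence) are recorded after a ≥48 hr, 37 °C incubation.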
ELG1 DNA repair: blocks ELG1-dependent DNA repair in HEK293T cells; HEK293T ELG1-luciferase reporter, luminescence, 16 h; DNA damage induced by 5-fluorouridine; Potency, µM (doses to about 46.1 µM), without a hit: at the highest dose activity change, negative = inhibition, most hits filed as inhibitors; 330,000 compounds, 2.3% hits; further: nearly all actives have a fitted effect of over 55% in size
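Quantitative HTS, concentration-response format. 2,000 cells/well co-treated with 5-fluorouridine and compound, 16 hr in 5% CO2 at 37 °C; ONE-Glo luminescence read after 30 min.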
An asterisk follows results filed as active; u = inconclusive; x = not tested or not shown; [ ] = dose if it differs, or a comment. The call rests on the fitted dose curve; in most records, active means well fitted curve in the direction sought with a large enough effect; inconclusive means small, poorly fitted or top-dose-only effect, or another doubt; inactive means no such curve, though single readings can be large; an effect the other way counts as inactive or inconclusive. On the % scale 0 is the no-effect control and ±100 the full control effect; potency means the concentration at half of the fitted maximal effect.

SMILES	TDP1 cell CPT	12-LOX inh	VP16 counter	RORgamma inh	DT40 TDP1 no CPT	ELG1 DNA repair
CCOc1ccccc1N1C(=O)CC(Sc2nc(C)c3cc(OC)ccc3n2)C1=O (stereo not drawn)	x	-16%	x	x	x	x
COC(=O)C1=C(C)NC(=S)N(C(C)=O)C1c1ccccc1 (stereo not drawn)	2%	u	u	u	-11%	u
C(=N\N=C(c1ccccc1)c1ccccc1)/c1ccncc1	x	-15%	x	x	x	x
CNc1nc(N/N=C/c2ccc([N+](=O)[O-])cc2)nc(Nc2ccccc2)n1	u	-7%	u	-22%	u	u
Cc1cc(C)cc(Oc2nc(-c3ccccc3)cc(C)c2S(C)(=O)=O)c1	u	161%	9%	9%	u	u
C[C@H](CO)N1C[C@H](C)[C@@H](CN(C)S(=O)(=O)c2ccc(Cl)cc2)Oc2ccc(NS(=O)(=O)c3ccccc3)cc2CC1=O	10µM*	-15%	x	x	u	-3%
Fc1cccc(/C=C/c2nc3cc(-c4ccccc4)ccc3o2)c1	x	17%	x	x	x	x
Cc1ccccc1OCCC(=O)N1CCN(S(=O)(=O)c2ccc(F)cc2)CC1	-28%	283%	-8%	-5%	u	4%
CCOC(=O)C1(C)/C(=N/Nc2ccccc2OC)C(=O)C(=O)N1c1ccccc1 (stereo not drawn)	23µM*	u	8%	u	13µM*	-12%
O=C1N[C@@H](c2ccccc2)COC(=O)[C@@H](Cc2ccc(F)cc2)C/C=C\C[C@H]1CC(=O)N(CCO)Cc1ccccc1	15µM*	u	x	x	10µM*	u
COC(=O)c1ccc(NC(=O)CSc2nc3cccnc3n2C)cc1	u	178%[57.4 µM]	-28%	u	16µM*	u
COc1cccc(NC(=O)CCNS(=O)(=O)c2ccc3c(c2)CC(C)N3C(=O)C2CC2)c1 (stereo not drawn)	u	6%	-2%	1%	-24%	-13%
CN(CC(=O)N1CCCC1)C(=O)c1ccc(S(=O)(=O)NCc2ccco2)cc1	x	7%	x	x	x	x
CCONC(=O)c1cccc(NC(C)=O)c1	x	-43%	x	x	x	x
CCc1ccc(C2=Nn3c(nnc3-c3cccs3)SC2)cc1	u	u	2%	13%	21µM*	-26%
N=c1oc2cc(O)ccc2cc1C(=O)Nc1ccc(Cl)cc1	u	-17%	2µM*	2.2µM*	8%	u
O=C(NCc1ccccc1)c1ccc(CSc2nc3cccnc3n2Cc2ccccc2F)cc1	u	u	x	x	18µM*	x
CC(C(=O)NC(=O)NC1CC1)N1CCN(c2ccccc2F)CC1 (stereo not drawn)	x	6%	x	x	x	x
O=C(CCS(=O)(=O)c1ccc(F)cc1)Nc1ccc(OC(F)F)c(Cl)c1	x	-9%	x	x	x	x
COCCN1CCN(c2nc(-c3cccs3)nc3scc(-c4ccccc4)c23)CC1	x	-11%	x	x	x	x
CCN(CC)CC[C@H]1CN(C(=O)NC(C)C)CC[C@H]1CC(=O)O	x	32%[176 µM]	x	x	x	x
O=C(Nc1ccccc1)C1=C[C@H](c2csc3ccccc23)C[C@H](OCCCCO)O1	u	u	3%	40%	u	u
Cc1nc2ccc(S(=O)(=O)N(CC(=O)N3CCN(C)CC3)Cc3ccccc3)cc2s1	x	-6%	x	x	x	x
COC(=O)c1c(NC(=O)C2COc3ccccc3O2)sc2c1CCN(C(=O)OC)C2 (stereo not drawn)	16µM*	0%	x	x	21µM*	x
Cc1onc(-c2ccccc2Cl)c1C(=O)Nc1nnc(-c2ccc(Cl)cc2Cl)s1	u	0%	u	14µM*	u	-6%
SMILES	TDP1 cell CPT	12-LOX inh	VP16 counter	RORgamma inh	DT40 TDP1 no CPT	ELG1 DNA repair
O=C(c1ccccc1F)N1CCc2nc(-c3ccc(Cl)cc3)nc(-c3ccccc3)c2C1	x	-7%	x	x	x	x
COc1ccc(CN2CCn3c(nnc3-c3ccncc3)C2)cc1	x	12%[6.33 µM]	x	x	x	x
Cc1ccc(NC(=O)CN(C)C(C)C(=O)Nc2ccc(S(=O)(=O)N3CCCC3)cc2)cc1 (stereo not drawn)	18µM*	-27%	x	x	23µM*	u
CCN1c2cc(C(=O)Nc3ccc(F)c(F)c3)ccc2C(=O)N2CCCCC21 (stereo not drawn)	x	8%	x	x	x	x
O=C(COc1ccc2ccccc2c1)Nc1nc2ccccc2[nH]1	-29%	73%	u	u	u	u
COc1ccccc1NC(=O)Nc1nc(CC(=O)NC2CCCC2)cs1	u	4%	x	x	16µM*	9%
CC(=O)N1CCN(c2ccc(Oc3ncnc4sccc34)cc2)CC1	-25%	0%	5%	14%	-23%	21µM*
O=C(Nc1nnc(-c2ccc3c(c2)CCCC3)o1)c1ccccc1	5.2µM*	u	0.1µM*	0.28µM*	5.8µM*	u
O=c1[nH]nc(SCCS(=O)(=O)c2ccc(F)cc2)n1-c1ccc2c(c1)OCCO2	u	94%	7%	38%	16µM*	20%
CCn1cc(S(=O)(=O)c2ccc(Cl)cc2)c(=O)c2cc(OC)ccc21	-11%	4%	3%	10%	3%	-9%
COc1cccc(N2CCN(C(=O)c3ccc(CS(=O)c4ccc(Cl)cc4)o3)CC2)c1 (stereo not drawn)	0.73µM*	u	1%	-7%	0.92µM*	u
COc1ccc(N2CCN(S(=O)(=O)c3ccc4c(c3)CCCC4)CC2)c([N+](=O)[O-])c1	16µM*	1%	u	u	23µM*	-9%
CCN1C(=O)c2ccccc2S(=O)c2ccc(C(=O)N3CCCC3)cc21 (stereo not drawn)	-10%	-6%	0%	14%	u	23%
Cc1ccc(OCc2cc(C(=O)N(C)CCc3ccccn3)no2)cc1C	26µM*	-2%	-6%	23%	u	u
CC(C)OCC(O)CN1CCN(CCN2C(=O)c3cccc4cccc(c34)C2=O)CC1 (stereo not drawn)	3%	-14%	-5%	-41%	u	-1%
O=C(CSc1nnc(-c2cccnc2)o1)c1cc2ccccc2oc1=O	u	0%	4µM*	u	u	2%
CCc1ccc(/C=N/NC(=O)C(O)(c2ccccc2)c2ccccc2)cc1	x	-15%	x	x	x	x
Cc1ccc(Sc2c(C(=O)NCc3ccccc3C)[nH]c3ccccc23)cc1	u	-23%	x	x	-55%	x
CC(C)c1c(C#N)c(N)nc(SCC(=O)c2cc3ccccc3oc2=O)c1C#N	u	0%	u	-25%	u	-13%
O=C(Nc1nc2c(s1)CCCC2)c1ccc(Br)o1	u	3%	u	u	15µM*	u
O=C(NC(=S)Nc1ccc2c(c1)OCCO2)c1ccccc1F	-24%	-26%	u	10µM*	7%	u
COc1cc2c(cc1OC)C(c1ccc(-c3ccccc3Cl)o1)=NCC2	6.5µM*	40µM*	11µM*	11µM*	2.3µM*	u
Cc1ccc(Nc2nc(N)c([N+](=O)[O-])c(N3CCOCC3)n2)cc1	-25%	-7%	-7%	6%	-25%	u
CCOC(=O)c1c(CN2CCN(C)CC2)n(-c2ccccc2)c2cc(Br)c(O)cc12	u	u	-7%	18%	23µM*	-6%

Compound activity from PubChem.
